This is one part of a sample in which hits are shown more often than they occur.
KDM5B inhibitor – Primary screen for KDM5B Histone Demethylases FDH-coupled qHTS; 220,000 tested, 2.6% active; Potency, µM (titrated, usually from 57.7 µM), actives largely listed as inhibitors; KDM5B demethylase, FDH-coupled NADH fluorescence (FDH is formaldehyde dehydrogenase); Lysine-specific demethylase 5B (Homo sapiens), Q9UGL1; active = well fitted inhibition curve with a large enough effect; also: nearly all actives have a fitted effect of over 70% in size
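Inhibition is measured as reduced NADH fluorescence generation from FDH coupling to formaldehyde release. Truncated KDM5BΔAP at 200 nM final acts on H3K4me3 peptide (12.5 µM in substrate mix) in pH 7.5 HEPES buffer with Tween-20, 30 min, room temperature.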
Hits are given with their value; – = inactive; ! = not confirmed by another sample.

SMILES | KDM5B inhibitor
COc1cccc(Nc2cc3c(cn2)NCCN(Cc2ccccc2)C3)c1 | 40µM
COc1ccc(CNC(=O)Cc2c(C)c3ccc(OC)c(C)c3oc2=O)cc1OC | –
O=C(c1ccc(Cl)cc1)N1CC2(CCN(CC3CCCC3)C2)OCc2ccccc21 (configuration not stated) | –
COCCn1c(=O)c2c(n1Cc1ccccc1)CN(C(=O)Cc1cccc(F)c1)CC2 | –
CCc1ccccc1CN1CCC2(Cc3ccccc3CNC2=O)C1 (configuration not stated) | –
CNC(=O)CCn1ncc2cc(OC3CCc4cccc(-c5ccccc5F)c43)ccc21 (configuration not stated) | –
CCCCc1nn(CC(=O)N2CCNC(=O)C2)c(=O)n1CCc1ccccc1 | –
Cn1c(=O)[nH]c(=O)c2c1nc(N1CCN(Cc3ccc(F)cc3)CC1)n2Cc1ccccc1 | –
CNC(=O)N1CCc2c(sc3ncnc(NCCCOC)c23)C1 | –
COCc1ccc2c(c1)c(OC(C)(C)C(=O)NCCCn1ccnc1)nn2Cc1ccccc1 | –
Cc1ccc(CSc2nc3c(c(=O)[nH]c(=O)n3C)n2C(C)C)cc1 | –
COCCNc1nc2c(S(=O)(=O)c3cc(C)ccc3C)nnn2c2ccccc12 | 79µM
Cc1ccc(C2CC(=O)CC(c3ccc(C)cc3)C2(C#N)C(N)=O)cc1 (configuration not stated) | –
CCc1cc(N(C)Cc2noc(C3CC3)n2)n2nc(C)c(C)c2n1 | –
COc1cccc(NC(=O)CN(C)C(=O)CNC(=O)c2ccc3c(c2)OCO3)c1 | –
COCC(=O)N1C[C@H](NC(=O)c2nc3ccccc3n(C)c2=O)[C@@H](C2CC2)C1 | 22µM
CCn1c(=O)c2ccnn2c2ccc(C(=O)Nc3ccc(C)c(F)c3)cc21 | 8.9µM
C[S+](=O)([O-])N1CCn2ncc(C(=O)NCc3ccc(Cl)nc3)c2C1 | –
COc1ccc(-c2nn(Cc3nc(-c4ccc(Br)cc4)no3)c(=O)c3ccccc23)cc1 | –
CC(C)NC(=O)c1ccc(C(C)C)cc1 | –
COc1cccc(NC(=O)Cn2c(-c3ccc(F)cc3)nc(C)cc2=O)c1 | –
COCCn1c(=O)c2sccc2n(CC(=O)NC2CCCCC2)c1=O | –
N#Cc1cc(-n2ccnc2-c2cc3n(n2)CCCNC3)ccc1N1CCCC1 | 28µM
CC1C/C(=N/NC(=S)NC2CCCCC2)CC(C)(C)C1 (configuration not stated) | –
COC(=O)CNC(=O)N1c2ccccc2CC1c1nc(C(C)C)no1 (configuration not stated) | –
SMILES | KDM5B inhibitor
CCC1Oc2ccc(NC(=O)Cc3ccccc3)cc2CN(Cc2ccc3c(c2)OCO3)C1=O (configuration not stated) | –
COC(=O)C1=C(CN2CCN(c3ccccn3)CC2)NC(=O)NC1c1cccc(OC)c1 (configuration not stated) | –
CCCCn1nnnc1CSc1nnc(-c2ccc(OC)cc2)n1-c1ccc(C)cc1 | –
COc1ccccc1-c1nc(C2CC(=O)N(c3ccc(C)cc3)C2)no1 (configuration not stated) | –
Cc1ccc(C(=O)NCCn2ccn3nc(-c4ccc(C)cc4C)cc3c2=O)cc1 | –
Cc1nc2ccc(Cl)cc2cc1C(=O)NC(C)C | –
Cc1nn(CC(=O)O)c(=O)c2nc(-c3ccccc3)sc12 | 32µM
CN1CCC(NC(=O)Cc2c[nH]c3ncc(-c4ccccc4)cc23)CC1 | 35.5µM
CCS(=O)(=O)Nc1ccc(C(=O)N2CCN(C(C)=O)CC(O)C2)cc1 (configuration not stated) | –
C=CCn1c(N2CCN(Cc3cccc4ccccc34)CC2)nc2c1c(=O)[nH]c(=O)n2C | –
O=C(CC1CCOCC1)NCc1ccc(N2CCOCC2)cc1 | –
O=C(CSc1nnc(-c2ccncc2)n1CC(F)(F)F)NCC1CC1 | –
Cc1cc2c(c(=O)n(-c3ccc(F)cc3)c(=O)n2CC(=O)Nc2ccccc2C(F)(F)F)n1C | –
CCN(CC)c1nc2ccccc2nc1C(=O)Nc1c(C)cccc1C | –
Nc1cccc(-c2ccc(N3CCOCC3)nn2)c1 | –
COc1ccc(Nc2nc(-c3ccc(OC)cc3)c(CCC(=O)O)s2)cc1 | –
Cn1cnc2cc(-c3ccc(F)cc3)cc(C(=O)NCC3CCOCC3)c21 | 35µM
O=C(c1ccsc1)N1CCC2(CC1)NCCc1c2[nH]c2ccccc12 | –
COc1ccc(-c2[nH]ncc2C(=O)NCc2cccc(OC)c2)cc1 | –
O=C(Nc1cccnc1)c1nc2c(o1)CCN(Cc1ccc(F)cc1F)CC2 | –
Oc1ccc(-c2nc(C3CC3)nc3c2CN(Cc2ccc(OC(F)(F)F)cc2)CC3)cc1 | –
O=C(C[C@@H]1CCNC[C@@H]1Cc1cc(-c2ccc(F)cc2)on1)Nc1ccccc1 | –
O=C(O)CCC(=O)N[C@H]1CCN2C(=O)c3cc(-c4ccccc4)ccc3NC(=O)[C@H]12 | –
CCc1noc(-c2cn(C3CCN(C(=O)c4cc(F)ccc4F)CC3)nn2)n1 | –
Cc1cccc(-c2ocnc2C(=O)Nc2ccc(C)cc2Cl)c1 | –
SMILES | KDM5B inhibitor
Cc1cccc(Cc2cnc(NC(=O)c3nn(C)c(=O)c4ccccc34)s2)c1 | –
COc1ccc(CN2CCNc3cnc(Nc4ccccc4)cc3C2)cc1 | 35.5µM
O=c1c2nc(NCc3ccccc3)ccc2ncn1Cc1ccccn1 | –
Cc1ccc(CN(C)C(=O)c2ccc(S(C)=O)cc2)cc1 (configuration not stated) | –
Cc1c(-c2ccccc2)nc2ccc(Br)cc2c1C(=O)O | –
COC(=O)CNC(=O)c1cc(C(C)(C)C)c2cccn2n1 | –
Fc1cc(Br)ccc1OCc1cc(-c2ccccc2)on1 | –
CN1CCN(C(=O)c2ccc3nccn3c2)CC1 | –
COc1ccc(C(=O)NCc2nnc3cc(-c4nc(C)no4)ccn23)cc1F | 7.9µM
c1cc(-c2cc3c(ccn3Cc3ccncc3)c(N3CCOCC3)n2)cc(N2CCOCC2)c1 | 20µM
COc1cc(F)ccc1-c1cc(C(=O)NCc2cnn(C)c2)c2c(c1)N(C)CCO2 | 40µM
O=C(c1ccccn1)N1CCC2(CC(c3cccc(C(F)(F)F)c3)=NO2)C1 (configuration not stated) | –
COC(=O)c1sc(NC(=O)COc2cc(C)cc(C)c2)nc1C | –
Cc1c(-c2ccccc2)c(=O)oc2ccc(OS(=O)(=O)c3ccc(F)cc3)cc12 | –
CN(C)C(=O)N1CCC2(CC1)CN(Cc1ccc(O)cc1)Cc1ccccc1O2 | –
Cc1cccnc1NC(=O)Cc1nc(-c2ccccc2)oc1C | –
CN(C)c1cccc(-c2nc(-c3nnn4c3COC(c3ccccc3Cl)C4)no2)c1 (configuration not stated) | –
Cc1nc(-c2cccc(N3CC(C(=O)NC4CCCCC4)CC3=O)c2)no1 (configuration not stated) | –
COc1ccc(-c2cn3c(n2)CO[C@@H](CNS(=O)(=O)c2ccc(C)cc2)C3)cc1 | –
NC1=NC(c2c[nH]c3ccc(F)cc23)n2c(nc3ccccc32)N1 (configuration not stated) | –
Cc1nc2ccc(C(=O)N3CCOCC3)cc2nc1C | –
c1cc2nc(C3CCN(C4CCCCC4)C3)[nH]c2cn1 (configuration not stated) | 40µM!
CC(C)Nc1nc(-c2ccc3c(c2)CCCN3S(C)(=O)=O)cs1 | –
Cc1cc(=O)[nH]c(NCCNC(=O)[C@H]2CCC[C@@H](O)C2)n1 | –
CCS(=O)(=O)c1ccc2oc([C@H]3CCN(Cc4c[nH]c5ccccc45)C3)nc2c1 | 32µM
SMILES | KDM5B inhibitor
CC(C)c1nc2nccc(-c3ccccc3)n2n1 | 28.2µM
CCc1ccc(C(=O)N2CCN(CCc3ccccc3)CC2)cc1 | –
CC(C)C(=O)NCCc1noc(-c2ccccc2)n1 | –
Cc1cnc(C2CC2)n1CC1CCN(C(=O)Cc2ccccc2)CC1 | –
COc1ccc(CNC(=O)NOCc2ccccc2)cc1OC | –
CCS(=O)(=O)N1CCC(Cc2nc(-c3cccnc3)n[nH]2)C1 (configuration not stated) | –
CCOC(=O)c1c(C)oc2nc(C)nc(Nc3cccc(OC)c3)c12 | –
